Potency data for 28 compounds are collected here from PubChem BioAssay AID1345083 (National Center for Advancing Translational Sciences (NCATS), 2018).

Molecules are shown by their SMILES. The whole screen tested about 94,000 compounds, of which about 6,200 (6.6%) were called active. Not shown: some 31% with an inconclusive outcome. Calls follow the shape of the dose curve; as a rule, active = well fitted inhibition curve with a large enough effect; inconclusive = small, poorly fitted or top-dose-only effect; inactive = flat fitted curve, though single readings scatter. The list comes from a sample in which actives are over-represented; it also holds similar structures and randomly drawn compounds. A call without a number means that no potency is given here.
Potency is read from the fitted curve at half-maximal effect.

This assay is described as follows: Cytotoxic Profiling in HEK 293 Cell Line of Diverse Libraries Using Quantitative High-Throughput Screening. Also: nearly all actives have a fitted effect of over 60% in size. Conditions: HEK 293 viability, ATP luminescence (CellTiter-Glo), 48-72 h; series mostly up to 115 µM. The procedure, abridged: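 Cells seeded first (HEK 293, 250 cells/well), then compound added by pintool. Incubation ran 48 or 72 hr at 37 degree Celsius. CellTiter-Glo was added and luminescence imaged after 10 min at room temperature.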
A general note: Cellular ATP, detected with luciferase, serves as a proxy for viable cell number.
Turning to `CC(=O)N1CCc2[nH]cnc2C12CCN(C(=O)c1ccc(C)c(C)c1)CC2`, the Potency result is “inactive”. For the compound `CC1=C[C@@H](CN2CCOCC2)[C@H](C(C)C)C[C@H]1Cc1nnc(-c2ccc([N+](=O)[O-])cc2)o1`, the Potency was 39.8 µM (active). Turning to `O=C(NCCOc1ccccc1)c1nc2c(o1)CCN(CC1CCCCC1)CC2`, the Potency is 100 µM (active). Next, `Cc1cc2nc3n(c(=O)c2n1CC(=O)Nc1cc(F)cc(F)c1)CCCC3`: “inactive”; `COc1cc(-c2ccccc2C#N)cc(OC)c1OC`: “inactive”; `CCNC(=O)c1cccnc1OC1CCN(C(=O)CC2CCCC2)C1` (stereo not drawn): “inactive”. Consider `CN(Cc1nccn1C)C(=O)c1cc(CN2CCC(Cc3ccccc3)CC2)on1`, for which the Potency result was “inactive”. The value for `CC(C)CN1CCOC[C@H](Oc2ccc(S(C)(=O)=O)cc2)C1` was “inactive”.

Consider `Cc1noc(C)c1C(=O)N[C@@H]1CN(c2ccncn2)C[C@H]1CN(C)C`, for which the Potency result was “inactive”.

Regarding `Cn1nnc(-c2ccc(C(=O)N3CCC4(CCCO4)CC3)cc2)n1`, the Potency entry is “inactive”. Take `Cc1ccc(N2CCN(C(=O)c3ccc4c(c3)N(C)C3CCCCCN3C4=O)CC2)cc1` (stereo not drawn): the Potency was 39.8 µM (active). The value for `Cc1cnc(C(=O)NC2C[C@H]3CC[C@@H](C2)N3C(=O)c2cc(C)n(C)n2)cn1` (stereo partly drawn) was “inactive”.

For the compound `c1ccc2c(c1)CNC1(CCN(Cc3cccc4ccccc34)CC1)CO2`, the Potency was 79.4 µM (active). Next, `COc1ccc2[nH]cc(CCNC(=O)C3CCCN(Cc4ccncc4)CCC(=O)NCC3)c2c1` (stereo not drawn): “inactive”; `CCOCC(=O)N[C@@H]1c2ccccc2C2(CCNCC2)[C@H]1OC`: “inactive”. `COc1ccccc1NC(=O)C1c2ccccc2C(=O)N(CC(C)C)C12CCCC2` (stereo not drawn): the Potency was 70.8 µM (active).

For `O=C(NC1CC1)c1ccc(CC2CCN(C(=O)C3CCOC3)CC2)cc1` (stereo not drawn), the Potency entry is “inactive”.

Turning to `CC(C)C1=NOC2(CCN(C(=O)c3ccccc3F)C2)C1` (stereo not drawn), the Potency entry is “inactive”.

For `Cc1noc(C)c1[S+](=O)([O-])N1CC(Oc2ccc(F)c(F)c2)C1`, the Potency result was “inactive”. Next, `O=C1NC2(CCN(C(=O)c3ccccn3)C2)Oc2ccccc21` (stereo not drawn): “inactive”; `O=C(N[C@@H]1C[C@H](Cn2cc(-c3cccnc3)nn2)[C@@H](O)[C@H]1O)c1ccccc1`: “inactive”.

As for `CC(C)CN1C(=O)COC[C@@H]1[C@H](O)c1ccc(NC(=O)Cc2ccccc2)cc1`, the Potency entry was “inactive”. Next, `O=C(CCc1ccc2c(c1)CNCCO2)NCC1CC1`: “inactive”; `COCCNC(=O)[C@@H]1C[C@H](Oc2ccccc2)CN1C(=O)C1(c2ccccc2)CC1`: “inactive”; `CC(=O)N1CCCN(C(=O)C2CCCCN2Cc2ccc(-c3ccsc3)cc2)CC1` (stereo not drawn): “inactive”. As for `O=C([C@@H]1C[C@H](F)CN1C(=O)Nc1ccccc1)N1CCCCC1`, the Potency entry is “inactive”.

`O=C(C1CCCC1)N1Cc2ccccc2CC2(CCCCN2CC2CCNCC2)C1` (stereo not drawn): the Potency is 25.1 µM (active). In the case of `O=C(CN1CCCC1=O)NC1CCCc2nc(-c3ccccc3)ncc21` (stereo not drawn), the Potency entry was “inactive”.
